What follows are molecules tested on AURKC.

Kinases covered, AURKC:
CCn1cc(-c2ccnc3[nH]c(-c4cccc(CN(C)C)c4)cc23)c(-c2ccc(NC(=O)N(C)C)cc2)n1 [GSK1070916]
CN1CCN(C(=O)c2ccc(NC(=O)Nc3ccc(N(C)c4ccnc(Nc5ccc(CS(C)(=O)=O)cc5)n4)cc3)cc2)CC1.Cl [GW830263A]
COc1cccc(-c2c[nH]c3c(N/N=C/c4ccncc4)ncnc23)c1 [GW814408X]
CN(C)CCNC(=O)Nc1ccc(N(C)c2ccnc(Nc3ccc(CS(C)(=O)=O)cc3)n2)cc1.Cl [GW830900A]

These molecules were tested on BLK.

Kinases covered, BLK:
COc1cc2ncnc(Nc3cccc(Cl)c3F)c2cc1O[C@H]1CC[C@@]2(CC1)NCCNC2=O [BI00113608]
Cc1ccc(C(=O)Nc2ccc(Nc3ccnc4cc(-c5ccccn5)ccc34)cc2O)cc1 [GW440146]
COc1cc2ncnc(Nc3cccc(Cl)c3F)c2cc1O[C@H]1CC[C@H]([C@@H]2NCCNC2=O)CC1 [BI00133844]

The molecules below were run on BRAF.

Kinases covered, BRAF:
CN(C)CCN(C)C(=O)c1cc(-c2ccncc2)c(-c2ccc(Cl)c(O)c2)o1 [SB-710397]
CCCS(=O)(=O)Nc1ccc(F)c(-n2cc(-c3cncc(OC)c3)nn2)c1F [BI00865461]
CN(C)CCOc1ccc(-c2nc(-c3ccc4c(c3)CC/C4=N\O)c(-c3ccncc3)[nH]2)cc1 [SB-590885]
COC(=O)c1c(-c2ccccc2)c2cc(OC)ccc2c(=O)n1Cc1ccccc1 [TPKI-97]
O=C(Nc1cccc(-c2nn3ncccc3c2-c2ccnc(Nc3cccnc3)n2)c1)c1c(F)cccc1F [GSK312879]
